This is an account of results in article PMC4081100, “A DNA-binding-site landscape and regulatory network analysis for NAC transcription factors in Arabidopsis thaliana”.

The target in this test is GST-WRKY1(266-371) (Arabidopsis thaliana, UniProt Q9SI37 266-371). Briefly: universal protein binding microarray (PBM); transcription factors of Arabidopsis thaliana; high values mean tight binding. Particulars: protein: recombinant; tags: GST; dsDNA, one strand shown. The method, boiled down: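 For zinc-finger proteins, zinc acetate was added while GST-tagged NAC-domain, full-length or DNA-binding-domain proteins were induced in cells. Purification used glutathione–Sepharose 4B, and quantification used A280 or anti-GST western blot. Custom all-10-mer Agilent 4 × 180K arrays, made double-stranded by primer extension, each received a protein at 200 to 500 nM final in duplicate. Scoring covered gapped and ungapped 8-mers, with binding given as the normalised enrichment score (E-score).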
Sequence of GST-WRKY1(266-371) (Q9SI37 266-371): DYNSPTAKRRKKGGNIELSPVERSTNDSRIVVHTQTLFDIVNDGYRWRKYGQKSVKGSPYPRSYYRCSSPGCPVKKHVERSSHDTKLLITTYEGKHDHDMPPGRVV
In the case of ACGCAACC, the binding signal was 0.107 E-score.
With CTTGCGTC the figure was 0.0999 E-score; with GTCACGCA, 0.228 E-score.
Under ATTGCGTG stands 0.0947 E-score; under AGTTTGAC, 0.48 E-score.
Under GTTGACTA stands 0.49 E-score; under GATTGACC, 0.479 E-score; under AGTCAAAA, 0.47 E-score.
TAGAGTAA: the binding signal is 0.0876 E-score.
Under GACGCAAA stands 0.117 E-score; under AGACACGC, 0.084 E-score.
Consider CTTGCGTA, for which the binding signal came out at 0.0686 E-score.
Under TAAGTCAA stands 0.483 E-score; under ACGCAAGG, 0.201 E-score; under GACGTCAA, 0.436 E-score.
Regarding TAAGGTCA, the binding signal was found to be 0.441 E-score.
With CAACACGC the figure was 0.125 E-score.
Under CGTCAACG stands 0.47 E-score; under ACACTCAA, 0.133 E-score.
Under CGTGCACG stands 0.0812 E-score; under ATGTCAAC, 0.443 E-score.
As to GACTTTTA, the binding signal stood at 0.414 E-score.
As to CAAAGTCA, the binding signal was determined as 0.454 E-score.
Take ACGTCTCC: the binding signal turned out to be 0.0802 E-score.
Under TGACGTAA stands 0.178 E-score; under AAAGTCAT, 0.428 E-score; under AATAGCGT, 0.0558 E-score.
Regarding AACTTGAC, the binding signal was found to be 0.425 E-score.
With ACGCAATA the figure was 0.0639 E-score.
